The values that follow come from PubChem BioAssay (NCI).

Among the test systems are HCT-15 colon; HT29 colon; SNB-75 CNS; SNB-19 CNS; U251 CNS; PC-3 prostate; SK-MEL-5 melanoma; UACC-62 melanoma; LOX IMVI melanoma; SK-MEL-28 melanoma.
Assay in all cases: NCI-60 one-dose screen, 48 h (100 = growth as untreated, 0 = no growth, -100 = all killed)
Holding throughout (conditions): 10 µM unless noted

About 83,000 compounds went through this panel and 20% of them were active in at least one assay; those are over-represented in the sample as a whole.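 Note: values are percent growth. 100 is the growth of untreated cells, values between 100 and 0 indicate rising inhibition; between -100 and 0 indicates cell death.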 A number with no mark means an inactive call. The source made the active and inactive calls. How the source made its calls: active means growth percent below 10; inactive means the rest.

With `COc1ccc(C2=NN(c3ccc(S(N)(=O)=O)cc3)C(c3ccc(Cl)cc3)C2)c(O)c1` (stereo not given), the growth in the assay with HCT-15 colon was 52.7%; in the assay with HT29 colon it was 49.9%; with SNB-75 CNS it was 70.1%; in the assay on SNB-19 CNS, 85.3%; in the assay with U251 CNS, 57.7%; in the assay on PC-3 prostate, 27.7%. Besides, the growth with SK-MEL-5 melanoma was 75.4%; in the assay on UACC-62 melanoma, 52.9%; in the assay with LOX IMVI melanoma it was 77.2%; with SK-MEL-28 melanoma, 74.9%.
For the compound `Nc1c(C(=O)Nc2ccccn2)sc2nc3c(cc12)C(=O)CCC3`, the growth is 28.5% in the assay with HCT-15 colon; 12.4% with HT29 colon; 8.84% (active) in the assay on SNB-75 CNS; 28.2% in the assay on SNB-19 CNS; 29.5% with U251 CNS; 37.9% in the assay on PC-3 prostate. Besides, the growth with SK-MEL-5 melanoma was 17.1%; with UACC-62 melanoma it was 34.9%; in the assay with LOX IMVI melanoma it was 44.4%; with SK-MEL-28 melanoma, 56.4%.
As for `O=C(O)CCNC1CCCCC1`, the growth with HCT-15 colon is 99.4%; in the assay on HT29 colon, 106%; in the assay on SNB-75 CNS, 90.3%; with SNB-19 CNS it was 91.2%; in the assay on U251 CNS, 94.2%; in the assay with PC-3 prostate it was 94.8%. The growth in the assay on SK-MEL-5 melanoma was 108%; in the assay on UACC-62 melanoma it was 100%; in the assay on LOX IMVI melanoma, 94.1%; in the assay with SK-MEL-28 melanoma, 100%.
`O=C1Nc2ccc(Cl)cc2/C1=N/c1nc(-c2ccc(Cl)cc2)cs1`: the growth in the assay on HCT-15 colon is 26.7%; with HT29 colon it was -0.232% (active); with SNB-75 CNS, 26.2%; in the assay on SNB-19 CNS, 10.8%; with U251 CNS, -3.58% (active); with PC-3 prostate, 2.97% (active). For the same compound, the growth was 8.24% (active) in the assay on SK-MEL-5 melanoma, -46.6% (active) with UACC-62 melanoma, -7.47% (active) in the assay on LOX IMVI melanoma and 16.3% in the assay with SK-MEL-28 melanoma.
With `CCCn1c2cc(OCc3cn(-c4ccc(Br)cc4)nn3)ccc2c2ccnc(C)c21`, the growth with HCT-15 colon was 73.5%; in the assay on HT29 colon it was 57.9%; in the assay with SNB-75 CNS, -1.81% (active); in the assay with SNB-19 CNS, 53.8%; in the assay on U251 CNS it was 33.8%; with PC-3 prostate, 74.5%. Also, the growth was 76.8% with SK-MEL-5 melanoma, 38.8% with UACC-62 melanoma, 72.7% with LOX IMVI melanoma and 80.3% with SK-MEL-28 melanoma.
For `COc1ccc(-c2cn(-c3ccc(Cl)cc3)c(=S)[nH]2)cc1OC`, the growth is 63.4% in the assay on HCT-15 colon; 44.2% in the assay on HT29 colon; 111% in the assay with SNB-75 CNS; 90.6% in the assay on SNB-19 CNS; 75% in the assay with U251 CNS; 72.4% in the assay on PC-3 prostate. In addition, the growth with SK-MEL-5 melanoma is 41.7%; in the assay with UACC-62 melanoma, 72.5%; in the assay on LOX IMVI melanoma, 0.188% (active); in the assay with SK-MEL-28 melanoma, 92.4%.
With `C=C1C(=O)O[C@H]2[C@H]1CC/C(COC(=O)NCc1nc3ccccc3[nH]1)=C\CC[C@@]1(C)O[C@@H]21`, the growth in the assay on HCT-15 colon is 103%; in the assay with HT29 colon, 63.8%; with SNB-75 CNS it was 91.9%; in the assay with SNB-19 CNS, 98.6%; in the assay on U251 CNS, 92.9%; in the assay with PC-3 prostate, 85.6%. The growth is 97% with SK-MEL-5 melanoma, 80% in the assay with UACC-62 melanoma, 75.9% with LOX IMVI melanoma and 73.1% with SK-MEL-28 melanoma.
As to `COc1cccc(NC(=O)Nc2ccc(Nc3ncnc4[nH]c(C)c(C)c34)cc2)c1`, the growth in the assay on HCT-15 colon was 94.1%; in the assay with HT29 colon it was 95.5%; in the assay on SNB-75 CNS, 82.2%; in the assay with SNB-19 CNS, 98.5%; in the assay on U251 CNS, 90.3%; in the assay with PC-3 prostate it was 93.9%. Besides, the growth in the assay with SK-MEL-5 melanoma was 102%; in the assay with UACC-62 melanoma, 96.6%; in the assay with LOX IMVI melanoma, 99.7%; in the assay with SK-MEL-28 melanoma it was 104%.
As for `CNCc1cccc2c1OCCOCCOCCN(CCN1CCOCC1)S(=O)(=O)c1ccc(cc1)-c1cnc(N)c(n1)C(=O)N2`, the growth with HCT-15 colon is 74.8%; with HT29 colon it was 24.5%; in the assay on SNB-75 CNS it was 16.7%; in the assay with SNB-19 CNS, 76.3%; in the assay with U251 CNS, 53.8%; in the assay with PC-3 prostate, 50.1%. Further, the growth was 76.6% with SK-MEL-5 melanoma, 73% in the assay on UACC-62 melanoma, 28.4% in the assay with LOX IMVI melanoma and 76.3% in the assay on SK-MEL-28 melanoma.
For `c1ccc(-c2n(Cc3ccc4ccccc4n3)cc[n+]2Cc2ccc3ccccc3n2)cc1`, the growth is 102% in the assay with HCT-15 colon; 22.8% with HT29 colon; 42.6% in the assay with SNB-75 CNS; 8.24% (active) with SNB-19 CNS; 14.7% in the assay on U251 CNS; 27% in the assay on PC-3 prostate. For the same compound, the growth in the assay with SK-MEL-5 melanoma is -73.4% (active); in the assay with UACC-62 melanoma, -10.3% (active); in the assay on LOX IMVI melanoma it was 19.5%; with SK-MEL-28 melanoma it was 24.5%.
`O=c1[nH]c2ccccc2cc1-c1nc2ccncc2[nH]1`: the growth is 85.9% in the assay with HCT-15 colon; 84.5% with HT29 colon; 58.3% in the assay with SNB-75 CNS; 82.5% with SNB-19 CNS; 83.7% in the assay with U251 CNS; 74% in the assay with PC-3 prostate. The growth with SK-MEL-5 melanoma is 86.7%; in the assay with UACC-62 melanoma, 80.3%; in the assay on LOX IMVI melanoma, 82.1%; with SK-MEL-28 melanoma it was 95.7%.
For `Cc1nc(C)c(C)nc1C`, the growth was 109% in the assay with HCT-15 colon; 97% with HT29 colon; 101% in the assay on SNB-75 CNS; 99.2% in the assay on SNB-19 CNS; 96.7% in the assay on U251 CNS; 98.3% in the assay with PC-3 prostate. Further, the growth was 102% in the assay with SK-MEL-5 melanoma, 101% in the assay with UACC-62 melanoma, 101% with LOX IMVI melanoma and 113% with SK-MEL-28 melanoma.
